Laboratory results reported in PubChem BioAssay AID1159580 (chemical genetic matrix, 2015).
Several values for one entry are separate records, joined by “and”; a condition that tells them apart may be missing. Equal values may be shown once. The campaign covered roughly 5,500 compounds. About 2,000 (36%) were called active. Another 18% or so got no clear call; they are omitted. Cut-off read from the data, not from the text of the source: active = normalized growth mostly below about 0.91 (no sharp cut-off); inconclusive = no clear call, values can overlap the other calls; inactive = mostly above about 0.92. This is one part of the list.

Assay: chemical genetic growth profiling, strain panel (AID 1159580);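 note: tested at 20 µM; growth read once vehicle control cultures reached saturation at 30 °C; 1 = growth at the plate median or of vehicle wells; lower values mean less growth of the strain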
Details: S. cerevisiae deletion strains, growth OD

Measured: normalized growth

CC1=CC(=O)CC(C)(C)C1(O)/C=C/C(C)=C\C(=O)O (stereo not given)
inactive: locus YAL013W, strain DEP1, active compounds read low 0.986 | locus YAL021C, strain ccr4, active compounds read low 0.996 | locus YAL026C, strain drs2, active compounds read low 1.03 | locus YAL030W, strain snc1, active compounds read low 1.02 | locus YBL061C, strain skt5, active compounds read low 1.02 | locus YBR009C, strain hhf1, active compounds read low 1.01 | locus YBR021W, strain FUR4, active compounds read low 1.02 | locus YBR023C, strain chs3, active compounds read low 1.03 | locus YBR171W, strain sec66, active compounds read low 1.02 | locus YBR229C, strain ROT2, active compounds read low 0.948 | locus YBR231C, strain swc5, active compounds read low 1.03 | locus YBR279W, strain paf1, active compounds read low 1.01 | locus YCL011C, strain gbp2, active compounds read low 1.02 | locus YCL016C, strain dcc1, active compounds read low 1.01 | locus YCL029C, strain bik1, active compounds read low 0.973 | locus YCL069W, strain vba3, active compounds read low 1.01 | locus YCR088W, strain abp1, active compounds read low 1.03 | locus YDL005C, strain med2, active compounds read low 1.03 | locus YDL035C, strain GPR1, active compounds read low 0.981 | locus YDL040C, strain nat1, active compounds read low 1.02 | locus YDL074C, strain BRE1, active compounds read low 0.985 | locus YDL101C, strain DUN1, active compounds read low 0.987 | locus YDL134C, strain PPH21, active compounds read low 0.984 | locus YDL185W, strain tfp1, active compounds read low 0.953 | locus YDL192W, strain arf1, active compounds read low 0.983 | locus YDR001C, strain nth1, active compounds read low 1.03 | locus YDR069C, strain doa4, active compounds read low 1.04 | locus YDR101C, strain arx1, active compounds read low 1.01 | locus YDR137W, strain rgp1, active compounds read low 1.01 | locus YDR150W, strain NUM1, active compounds read low 0.979 | locus YDR159W, strain sac3, active compounds read low 1.03 | locus YDR162C, strain NBP2, active compounds read low 0.979 | locus YDR195W, strain ref2 1.03 | locus YDR297W, strain sur2, active compounds read low 1.03 | locus YDR318W, strain mcm21, active compounds read low 0.979 | locus YDR334W, strain swr1, active compounds read low 1.02 | locus YDR335W, strain msn5, active compounds read low 1.03 | locus YDR388W, active compounds read low 0.985 | locus YDR392W, strain spt3, active compounds read low 1.01 | locus YDR502C, strain sam2, active compounds read low 0.993 | locus YEL003W, strain gim4, active compounds read low 1.02 | locus YEL037C, strain rad23, active compounds read low 1.02 | locus YEL061C, strain CIN8 (second series), active compounds read low 1.03 | locus YEL061C, strain CIN8, active compounds read low 0.986 | locus YER015W, strain faa2, active compounds read low 1.02 | locus YER016W, strain bim1, active compounds read low 1.01 | locus YER110C, active compounds read low 0.96 | locus YER111C, strain swi4, active compounds read low 1.02 | locus YER155C, strain BEM2 (second series), active compounds read low 1.05 | locus YER155C, strain BEM2, active compounds read low 0.995 | locus YER167W, strain BCK2, active compounds read low 0.988 | locus YFR010W, strain ubp6, active compounds read low 1.04 | locus YGL078C, strain dbp3, active compounds read low 0.987 | locus YGL086W, strain mad1, active compounds read low 1 | locus YGL167C, strain pmr1, active compounds read low 1.01 | locus YGL173C, strain kem1, active compounds read low 1.01 | locus YGL227W, strain vid30, active compounds read low 1.03 | locus YGL240W, strain doc1, active compounds read low 1.03 | locus YGL248W, strain PDE1, active compounds read low 0.977 | locus YGL253W, strain hxk2, active compounds read low 1.03 | locus YGR078C, strain PAC10, active compounds read low 0.983 | locus YGR135W, strain pre9, active compounds read low 0.976 | locus YGR252W, strain gcn5, active compounds read low 0.976 | locus YHR013C, strain ard1, active compounds read low 1.03 | locus YHR027C, strain rpn1, active compounds read low 1.02 | locus YHR030C, strain SLT2, active compounds read low 0.988 and 1.01 | locus YHR079C, strain IRE1 (second series), active compounds read low 0.974 | locus YHR079C, strain IRE1, active compounds read low 0.974 | locus YHR094C, strain hxt1, active compounds read low 0.966 | locus YHR129C, strain ARP1, active compounds read low 0.989 | locus YHR142W, strain chs7, active compounds read low 1.02 | locus YHR200W, strain rpn10, active compounds read low 0.984 | locus YIL066C, strain RNR3, active compounds read low 0.976 | locus YIL073C, strain SPO22, active compounds read low 0.896 | locus YIL125W, strain kgd1, active compounds read low 0.982 | locus YIR030C, strain dcg1, active compounds read low 0.983 | locus YJL092W, strain hpr5, active compounds read low 1.02 | locus YJL095W, strain BCK1 (second series), active compounds read low 1.02 | locus YJL095W, strain BCK1, active compounds read low 0.989 and 1.04 | locus YJL115W, strain asf1, active compounds read low 1.03 | locus YJL129C, strain trk1, active compounds read low 1.08 | locus YJL134W, strain LCB3, active compounds read low 0.973 | locus YJL154C, strain vps35, active compounds read low 1.02 | locus YJL164C, strain tpk1, active compounds read low 1.01 | locus YJL166W, strain qcr8, active compounds read low 1.04 | locus YJL168C, strain set2, active compounds read low 0.982 | locus YJL187C, strain SWE1 (second series), active compounds read low 0.972 | locus YJR043C, strain POL32, active compounds read low 0.978 | locus YJR066W, strain TOR1, active compounds read low 0.929 | locus YJR075W, strain HOC1, active compounds read low 0.985 | locus YKL009W, strain mrt4, active compounds read low 0.966 | locus YKL068W, active compounds read low 0.973 | locus YKL085W, strain MDH1 (second series), active compounds read low 0.983 | locus YKL085W, strain MDH1, active compounds read low 0.983 | locus YKL160W, strain elf1, active compounds read low 1.03 | locus YKR001C, strain vps1, active compounds read low 0.975 | locus YKR026C, strain gcn3, active compounds read low 1.03 | locus YKR091W, strain srl3, active compounds read low 1.02 | locus YLL001W, strain dnm1, active compounds read low 1.03 | locus YLL026W, active compounds read low 1.02 | locus YLL041C, strain sdh2, active compounds read low 1.02 | locus YLR027C, strain aat2, active compounds read low 1.03 | locus YLR039C, strain RIC1, active compounds read low 0.959 | locus YLR058C, strain SHM2, active compounds read low 0.973 | locus YLR102C, strain apc9, active compounds read low 0.974 | locus YLR113W, strain HOG1, active compounds read low 1.07 | locus YLR221C, strain rsa3, active compounds read low 1.01 | locus YLR258W, strain gsy2, active compounds read low 1.02 | locus YLR262C, strain YPT6 (second series), active compounds read low 1.04 | locus YLR262C, strain YPT6, active compounds read low 0.941 | locus YLR268W, strain sec22, active compounds read low 0.993 | locus YLR320W, strain mms22, active compounds read low 1.02 | locus YLR330W, strain CHS5, active compounds read low 0.992 | locus YLR342W, strain FKS1 (second series), active compounds read low 0.984 | locus YLR342W, strain FKS1, active compounds read low 1.03 | locus YLR357W, strain rsc2, active compounds read low 1.02 | locus YLR370C, strain arc18, active compounds read low 1.03 | locus YLR371W, strain rom2, active compounds read low 0.952 | locus YLR384C, strain iki3, active compounds read low 1.02 | locus YLR418C, strain cdc73, active compounds read low 0.93 | locus YML016C, strain PPZ1, active compounds read low 0.994 | locus YML032C, strain rad52, active compounds read low 0.97 | locus YML120C, strain ndi1, active compounds read low 1.02 | locus YML124C, strain tub3, active compounds read low 0.976 | locus YMR058W, strain fet3, active compounds read low 1.02 | locus YMR078C, strain ctf18, active compounds read low 0.963 | locus YMR125W, strain sto1, active compounds read low 1.06 | locus YMR129W, active compounds read low 1.03 | locus YMR205C, strain PFK2, active compounds read low 1.02 | locus YMR223W, strain ubp8, active compounds read low 0.941 | locus YMR231W, strain pep5, active compounds read low 1.01 | locus YMR307W, strain GAS1, active compounds read low 1 | locus YNL067W, strain RPL9B, active compounds read low 0.985 | locus YNL071W, strain lat1, active compounds read low 1.03 | locus YNL153C, strain GIM3, active compounds read low 0.987 | locus YNL183C, strain NPR1, active compounds read low 0.99 | locus YNL209W, strain ssb2, active compounds read low 1.02 | locus YNL233W, strain BNI4, active compounds read low 0.997 | locus YNL248C, strain rpa49, active compounds read low 1.02 | locus YNL250W, strain rad50, active compounds read low 0.964 | locus YNL271C, strain bni1, active compounds read low 0.978 | locus YNL298W, strain CLA4, active compounds read low 0.983 | locus YNL307C, strain MCK1, active compounds read low 0.973 | locus YNL322C, strain KRE1 (second series), active compounds read low 1.02 | locus YNL322C, strain KRE1, active compounds read low 0.987 | locus YNR049C, strain mso1, active compounds read low 1.02 | locus YNR052C, strain pop2, active compounds read low 0.989 | locus YOL012C, strain htz1 0.831 | locus YOL147C, strain pex11, active compounds read low 0.971 | locus YOR001W, strain rrp6, active compounds read low 1.01 | locus YOR061W, strain CKA2, active compounds read low 0.951 | locus YOR069W, strain VPS5, active compounds read low 0.992 | locus YOR070C, strain gyp1, active compounds read low 1.01 | locus YOR080W, strain dia2, active compounds read low 1.02 | locus YOR083W, strain WHI5, active compounds read low 1.02 | locus YOR106W, strain vam3, active compounds read low 1.04 | locus YOR136W, strain idh2, active compounds read low 0.977 | locus YOR144C, strain elg1, active compounds read low 0.97 | locus YOR184W, strain ser1, active compounds read low 0.98 | locus YOR231W, strain MKK1, active compounds read low 0.998 | locus YOR265W, strain rbl2, active compounds read low 1.03 | locus YOR270C, strain vph1, active compounds read low 1.08 | locus YOR290C, strain snf2, active compounds read low 1.02 | locus YOR316C, strain cot1, active compounds read low 0.971 | locus YPL051W, strain arl3, active compounds read low 1.03 | locus YPL055C, strain LGE1, active compounds read low 0.979 | locus YPL078C, strain atp4, active compounds read low 1.03 | locus YPL106C, strain sse1, active compounds read low 1.02 | locus YPL240C, strain hsp82, active compounds read low 1.04 | locus YPL256C, strain CLN2, active compounds read low 1.01 | locus YPR119W, strain clb2, active compounds read low 0.968 | locus YPR141C, strain kar3, active compounds read low 0.954 | locus YPR163C, strain tif3, active compounds read low 0.967 | locus YPR167C, strain met16, active compounds read low 0.958 | strain wtn01, active compounds read low 1.03
